Measured values published in PubChem BioAssay (NCATS).
Inconclusive results are not listed. Entries that show only a call come without a potency. Calls of active or inactive are those of the source. Unless noted, the call rests on the fitted dose curve.

Legend:
[1] = biological target: Bile acid receptor (Homo sapiens) (UniProt Q96RI1); assay: qHTS assay for small molecule antagonists of farnesoid X receptor signaling (AID 588526)
In short: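 Concentration-response titrations were fitted to the Hill equation for half-maximal inhibition and maximal response, with data normalised to 50 uM chenodeoxycholic acid and DMSO control wells. Cells: FXR-UAS-bla HEK293T, dialyzed FBS.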

[2] = biological target: Glucocorticoid receptor (Homo sapiens) (UniProt P04150); assay: qHTS assay for small molecule agonists of glucocorticoid receptor signaling (AID 588532; active means well fitted curve in the direction sought with a large enough effect in the signal ratio, with a control signal flat; the % refers to the signal ratio); details: HeLa MMTV-bla, beta-lactamase ratio, agonist, 18 h; stronger effect = higher value; percent of dexamethasone control, DMSO zero
In short: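 MMTV-bla HeLa, beta-lactamase reporter; medium with 1% charcoal/dextran-stripped FBS; cpds up to 92 uM, 18 h, 37 C; CCF4 readout 460/530 nm; Hill fit → EC50, efficacy vs 0.1 uM dexamethasone = 100%.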

[3] = qHTS assay for small molecule antagonists of peroxisome proliferator-activated receptor delta signaling (AID 588535; active means well fitted inhibition curve with a large enough effect in the signal ratio, with a control signal flat, not every such curve was filed as active; the % refers to the signal ratio;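 on max response: cells co-treated with a PPAR-delta agonist as stimulator during compound exposure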); details: HEK293T PPARd-UAS-bla, beta-lactamase FRET ratio, 18 h; 460 nm channel
In short: (§1)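 Inhibition of PPAR-delta response element-driven beta-lactamase expression is measured in HEK293T cells exposed to a compound titration series for 18 hrs at 37 C. Half-maximal inhibition comes from Hill equation fitting.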

[4] = biological target: Peroxisome proliferator-activated receptor delta (Homo sapiens) (UniProt Q03181); assay: as above
In short: as §1

[5] = biological target: Peroxisome proliferator-activated receptor gamma (Homo sapiens) (UniProt P37231); assay: qHTS assay for small molecule agonists of peroxisome proliferator-activated receptor gamma signaling (AID 588536; active means well fitted curve in the direction sought with a large enough effect in the signal ratio, with a control signal flat, not every such curve was filed as active; the % refers to the signal ratio)
In short: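 Beta-lactamase reporter read-out: CCF4 fluorescence (ex 405, em 460/530 nm) after 2 h at RT. HEK293 GeneBLAzer cells were treated for 16 h at 37 C. Hill fits gave EC50 and efficacy versus 2 uM rosiglitazone (100%) and DMSO (0%).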

[6] = biological target: Peroxisome proliferator-activated receptor gamma (Homo sapiens) (UniProt P37231); assay: qHTS assay for small molecule antagonists of peroxisome proliferator-activated receptor gamma signaling (AID 588537; active means well fitted inhibition curve with a large enough effect in the signal ratio, with a control signal flat, not every such curve was filed as active; the % refers to the signal ratio;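 further: reporter cells co-stimulated with 50 nM rosiglitazone agonist during compound treatment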)
In short: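 Compounds are tested as concentration series for inhibition of rosiglitazone-driven (50 nM) reporter expression in GeneBLAzer PPAR-gamma-UAS-bla HEK293 cells. After 16 h at 37 C, CCF4 substrate is added for 2 h at room temperature and blue/green fluorescence is measured.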

[7] = biological target: Vitamin D3 receptor (Homo sapiens) (UniProt P11473); assay: qHTS assay for small molecule antagonists of vitamin D receptor signaling (AID 588541);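 further: receptor activated by calcitriol during compound treatment; series mostly up to about 77 µM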
In short: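 VDR-UAS-bla HEK293T cells (2000/well, 2% charcoal-stripped FBS) were treated with titrated compounds plus 1-alpha,25-dihydroxyvitamin D3 (50 nM or 3 nM final) for 16 h at 37 C. CCF4 beta-lactamase fluorescence was read; Hill fits gave IC50.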

[8] = biological target: Vitamin D3 receptor (Homo sapiens) (UniProt P11473); assay: qHTS assay for small molecule agonists of vitamin D receptor signaling (AID 588543)
In short: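 Agonist-mode beta-lactamase reporter: HEK293T VDR-UAS-bla cells in charcoal-stripped 2% FBS, compound series 16 h 37 C, CCF4 2 h RT. EC50 from Hill fit, scaled against DMSO and 50 nM calcitriol control.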

[9] = qHTS assay for small molecule agonists of retinoid X receptor alpha signaling (AID 588544); details: HEK293T RXRa-UAS-bla, beta-lactamase reporter, 18 h; 530 nm emission
[10] = biological target: Retinoic acid receptor RXR-alpha (Homo sapiens) (UniProt P19793); assay: as above
[11] = biological target: Thyroid hormone receptor beta (Homo sapiens) (UniProt P10828); assay: qHTS assay for small molecule agonists of thyroid hormone receptor beta signaling (AID 588545)
In short: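 Agonist activity was read as beta-lactamase CCF4 fluorescence (405 ex, 460/530 em), scaled between DMSO (0%) and 10 nM T3 (100%), then Hill-fitted for EC50 and efficacy. HEK 293 TR-UAS-bla cells in 2% charcoal/dextran FBS medium were exposed 18 h at 37 C.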

[12] = qHTS assay for small molecule antagonists of retinoid X receptor alpha signaling (AID 588546; active means well fitted inhibition curve with a large enough effect in the signal ratio, with a control signal flat, not every such curve was filed as active; the % refers to the signal ratio;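 further: cells stimulated with 9-cis-retinoic acid as agonist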); details: HEK293T RXRa-UAS-bla, beta-lactamase ratio, antagonist mode; measured here: W530 green channel, cytotoxicity proxy
In short: (§2)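 Beta-lactamase reporter inhibition, read as CCF4 fluorescence ratio (ex 405, em 460/530 nm) after 2 h at RT. HEK293T UAS-bla cells, 2500/well, were stimulated with 9-cis-RA at 500 or 100 nM final alongside test compound for 18 h at 37 C.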

[13] = biological target: Retinoic acid receptor RXR-alpha (Homo sapiens) (UniProt P19793); assay: as above; details: HEK293T RXRa-UAS-bla, beta-lactamase ratio, antagonist mode
In short: as §2

[14] = biological target: Thyroid hormone receptor beta (Homo sapiens) (UniProt P10828); assay: qHTS assay for small molecule antagonists of thyroid hormone receptor beta signaling (AID 588547; active means well fitted inhibition curve with a large enough effect in the signal ratio, with a control signal flat, not every such curve was filed as active; the % refers to the signal ratio;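 further: cells stimulated with 0.4 nM T3 agonist during compound exposure; series mostly up to about 77 µM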); details: TR-UAS-bla HEK293, beta-lactamase ratio, antagonist mode, 18 h
In short: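 TR-UAS-bla GripTite HEK293 cells in 2% charcoal/dextran FBS medium were preincubated 4 h at 37 C, given compound (0.59 nM to 92 uM) plus 0.4 nM T3 (final) for 18 h, then CCF4 for 2 h at RT; Hill fit gave IC50.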

[15] = qHTS assay for small molecule activators of the p53 signaling pathway (AID 651743; active means well fitted activation curve with a large enough effect in the signal ratio, not every such curve was filed as active; the % refers to the signal ratio; further: series mostly up to about 92 µM); details: HCT-116 p53RE-bla, beta-lactamase FRET ratio, 16 h; stronger effect = higher value
In short: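 Agonist-mode quantitative HTS in HCT-116 cells carrying a p53-response-element beta-lactamase reporter; 16 h compound treatment at 37 C, then FRET substrate loading for 2 h at room temperature and fluorescence read.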

[16] = biological target: Voltage-gated inwardly rectifying potassium channel KCNH2 (Homo sapiens) (UniProt Q12809); assay: qHTS Assay for Small Molecule Inhibitors of the Human hERG Channel Activity (AID 588834; active means well fitted inhibition curve with a large enough effect;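 further: top concentration of the series differs between compounds; lower thallium flux fluorescence means stronger hERG block; nearly all actives have a fitted effect of over 50% in size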)
In short: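 hERG block measured as reduced thallium-dye (FluxOR) fluorescence after stimulation buffer addition, read over 2 min. Cells were hERG-BacMam-transduced U2OS exposed to compound ~10 min […]; concentration-response fitted with Hill equation for AC50.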

[17] = qHTS assay for small molecule agonists of the antioxidant response element (ARE) signaling pathway (AID 651741; active means well fitted activation curve with a large enough effect in the signal ratio; the % refers to the signal ratio; further: potency means the concentration at half of the fitted maximal effect)
In short: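 Reporter: beta-lactamase under ARE, stably in HepG2. Exposure: 16 h, 37 C, compounds delivered in DMSO by pin tool after 5 h cell preincubation. Readout: FRET substrate fluorescence after 2 h at RT.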

[18] = qHTS assay for small molecule activators of the nuclear factor-kappa B (NF-kB) signaling pathway (AID 651749; active means well fitted activation curve with a large enough effect in the signal ratio; the % refers to the signal ratio; further: series mostly up to about 77 µM); details: NF-kB-bla ME-180 cells, beta-lactamase FRET ratio, 16 h; stronger effect = higher value
In short: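 Human ME-180 cervical cells with an NF-kB-bla construct; compounds added via 23 nL pin transfer, DMSO as vehicle; incubation 16 hr. Reporter activity measured by FRET disruption.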

[19] = qHTS assay for small molecule disruptors of the mitochondrial membrane potential - 1 hr assay (AID 651754); further: nearly all actives have a fitted effect of over 35% in size; further: potency means the concentration at half of the fitted maximal effect
In short: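 Loss of mitochondrial potential shifts the cationic dye from red mitochondrial aggregates to green cytoplasmic monomers. Cells (HepG2) are treated with compound for 1 hr before a 30 min dye incubation at 37C.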

[20] = biological target: Glucocorticoid receptor (Homo sapiens) (UniProt P04150); assay: qHTS assay for small molecule antagonists of glucocorticoid receptor signaling (AID 588533; active means well fitted inhibition curve with a large enough effect in the signal ratio, with a control signal flat, not every such curve was filed as active; the % refers to the signal ratio;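 further: cells stimulated with 2 nM dexamethasone as agonist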)
In short: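 Antagonist-mode qHTS: compound titrations added to GRE-bla HeLa cells, then dexamethasone 2 nM final; 18 h, 37 C. CCF4 FRET fluorescence normalized to dexamethasone and DMSO; IC50 from Hill fit.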

Chain of Thyroid hormone receptor beta (Homo sapiens) (P10828 whole entry, looked up): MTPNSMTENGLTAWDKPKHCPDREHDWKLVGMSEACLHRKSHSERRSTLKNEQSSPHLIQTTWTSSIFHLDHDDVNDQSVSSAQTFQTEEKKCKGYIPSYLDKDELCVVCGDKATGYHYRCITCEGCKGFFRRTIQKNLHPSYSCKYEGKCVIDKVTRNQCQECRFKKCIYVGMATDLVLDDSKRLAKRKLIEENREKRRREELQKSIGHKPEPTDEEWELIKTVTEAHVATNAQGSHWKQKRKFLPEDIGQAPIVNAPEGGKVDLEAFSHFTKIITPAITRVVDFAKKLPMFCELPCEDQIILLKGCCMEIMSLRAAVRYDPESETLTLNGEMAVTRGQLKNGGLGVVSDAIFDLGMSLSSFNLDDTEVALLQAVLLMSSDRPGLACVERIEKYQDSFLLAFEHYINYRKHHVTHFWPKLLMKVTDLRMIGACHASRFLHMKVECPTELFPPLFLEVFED
Chain of Peroxisome proliferator-activated receptor delta (Homo sapiens) (Q03181 whole entry, looked up): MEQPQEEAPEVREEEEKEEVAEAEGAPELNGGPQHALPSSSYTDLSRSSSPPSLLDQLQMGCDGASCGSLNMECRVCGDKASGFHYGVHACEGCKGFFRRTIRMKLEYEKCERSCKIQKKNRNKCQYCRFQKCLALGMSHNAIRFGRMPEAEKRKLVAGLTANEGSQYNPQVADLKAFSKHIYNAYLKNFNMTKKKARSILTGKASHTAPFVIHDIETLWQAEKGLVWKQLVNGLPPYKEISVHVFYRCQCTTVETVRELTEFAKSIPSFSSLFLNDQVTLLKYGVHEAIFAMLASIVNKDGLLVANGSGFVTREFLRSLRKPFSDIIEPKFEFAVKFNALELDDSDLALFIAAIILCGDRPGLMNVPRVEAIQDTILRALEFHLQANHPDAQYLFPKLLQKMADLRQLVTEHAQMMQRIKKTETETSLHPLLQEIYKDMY
Chain of Glucocorticoid receptor (Homo sapiens) (P04150 whole entry, looked up): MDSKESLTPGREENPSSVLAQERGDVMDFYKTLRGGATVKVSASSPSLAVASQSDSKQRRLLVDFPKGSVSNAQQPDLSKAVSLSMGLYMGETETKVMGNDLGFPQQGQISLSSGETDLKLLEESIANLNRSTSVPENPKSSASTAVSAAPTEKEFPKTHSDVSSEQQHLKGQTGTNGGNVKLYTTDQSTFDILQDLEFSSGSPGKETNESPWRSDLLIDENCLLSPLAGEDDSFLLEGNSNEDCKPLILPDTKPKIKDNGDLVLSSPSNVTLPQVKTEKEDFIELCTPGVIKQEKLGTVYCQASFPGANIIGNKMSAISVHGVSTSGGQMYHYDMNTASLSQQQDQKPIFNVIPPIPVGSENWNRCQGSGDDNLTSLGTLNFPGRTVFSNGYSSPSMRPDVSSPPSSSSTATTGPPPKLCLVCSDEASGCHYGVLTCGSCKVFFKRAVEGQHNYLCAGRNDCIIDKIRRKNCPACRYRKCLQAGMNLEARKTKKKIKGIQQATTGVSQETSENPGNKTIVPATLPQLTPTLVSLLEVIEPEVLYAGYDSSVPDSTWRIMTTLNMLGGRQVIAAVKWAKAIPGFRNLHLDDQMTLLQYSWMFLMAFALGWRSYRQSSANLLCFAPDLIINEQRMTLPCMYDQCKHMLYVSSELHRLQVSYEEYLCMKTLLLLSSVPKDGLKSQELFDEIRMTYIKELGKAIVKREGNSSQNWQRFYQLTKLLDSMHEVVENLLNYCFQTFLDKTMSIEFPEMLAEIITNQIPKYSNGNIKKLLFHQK
Chain of Retinoic acid receptor RXR-alpha (Homo sapiens) (P19793 whole entry, looked up): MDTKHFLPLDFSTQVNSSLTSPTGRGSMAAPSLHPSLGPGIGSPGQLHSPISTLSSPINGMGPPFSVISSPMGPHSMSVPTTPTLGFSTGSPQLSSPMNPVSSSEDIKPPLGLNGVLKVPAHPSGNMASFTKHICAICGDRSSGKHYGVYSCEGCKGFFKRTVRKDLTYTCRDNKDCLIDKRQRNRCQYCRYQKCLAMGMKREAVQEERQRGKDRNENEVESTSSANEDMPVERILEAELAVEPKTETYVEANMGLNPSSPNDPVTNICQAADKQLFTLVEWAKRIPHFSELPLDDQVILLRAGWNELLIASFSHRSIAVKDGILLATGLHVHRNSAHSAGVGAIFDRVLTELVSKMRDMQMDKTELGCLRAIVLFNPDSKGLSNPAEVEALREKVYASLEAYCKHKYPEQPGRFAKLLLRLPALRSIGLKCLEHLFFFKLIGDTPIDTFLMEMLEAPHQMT
Chain of Bile acid receptor (Homo sapiens) (Q96RI1 whole entry, looked up): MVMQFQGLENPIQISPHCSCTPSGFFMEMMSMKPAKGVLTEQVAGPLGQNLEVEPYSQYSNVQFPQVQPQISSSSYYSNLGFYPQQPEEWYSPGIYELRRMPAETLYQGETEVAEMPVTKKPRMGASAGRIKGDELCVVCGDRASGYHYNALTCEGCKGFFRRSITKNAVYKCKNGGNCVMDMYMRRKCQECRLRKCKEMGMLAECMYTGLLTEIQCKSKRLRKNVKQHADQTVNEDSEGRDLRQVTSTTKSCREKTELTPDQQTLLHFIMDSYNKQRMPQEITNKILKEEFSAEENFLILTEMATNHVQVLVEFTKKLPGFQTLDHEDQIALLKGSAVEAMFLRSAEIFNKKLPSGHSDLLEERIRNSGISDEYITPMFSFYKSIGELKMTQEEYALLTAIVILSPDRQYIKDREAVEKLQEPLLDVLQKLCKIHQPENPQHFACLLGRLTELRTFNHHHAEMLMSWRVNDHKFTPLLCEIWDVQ
Chain of Voltage-gated inwardly rectifying potassium channel KCNH2 (Homo sapiens) (Q12809 whole entry, looked up): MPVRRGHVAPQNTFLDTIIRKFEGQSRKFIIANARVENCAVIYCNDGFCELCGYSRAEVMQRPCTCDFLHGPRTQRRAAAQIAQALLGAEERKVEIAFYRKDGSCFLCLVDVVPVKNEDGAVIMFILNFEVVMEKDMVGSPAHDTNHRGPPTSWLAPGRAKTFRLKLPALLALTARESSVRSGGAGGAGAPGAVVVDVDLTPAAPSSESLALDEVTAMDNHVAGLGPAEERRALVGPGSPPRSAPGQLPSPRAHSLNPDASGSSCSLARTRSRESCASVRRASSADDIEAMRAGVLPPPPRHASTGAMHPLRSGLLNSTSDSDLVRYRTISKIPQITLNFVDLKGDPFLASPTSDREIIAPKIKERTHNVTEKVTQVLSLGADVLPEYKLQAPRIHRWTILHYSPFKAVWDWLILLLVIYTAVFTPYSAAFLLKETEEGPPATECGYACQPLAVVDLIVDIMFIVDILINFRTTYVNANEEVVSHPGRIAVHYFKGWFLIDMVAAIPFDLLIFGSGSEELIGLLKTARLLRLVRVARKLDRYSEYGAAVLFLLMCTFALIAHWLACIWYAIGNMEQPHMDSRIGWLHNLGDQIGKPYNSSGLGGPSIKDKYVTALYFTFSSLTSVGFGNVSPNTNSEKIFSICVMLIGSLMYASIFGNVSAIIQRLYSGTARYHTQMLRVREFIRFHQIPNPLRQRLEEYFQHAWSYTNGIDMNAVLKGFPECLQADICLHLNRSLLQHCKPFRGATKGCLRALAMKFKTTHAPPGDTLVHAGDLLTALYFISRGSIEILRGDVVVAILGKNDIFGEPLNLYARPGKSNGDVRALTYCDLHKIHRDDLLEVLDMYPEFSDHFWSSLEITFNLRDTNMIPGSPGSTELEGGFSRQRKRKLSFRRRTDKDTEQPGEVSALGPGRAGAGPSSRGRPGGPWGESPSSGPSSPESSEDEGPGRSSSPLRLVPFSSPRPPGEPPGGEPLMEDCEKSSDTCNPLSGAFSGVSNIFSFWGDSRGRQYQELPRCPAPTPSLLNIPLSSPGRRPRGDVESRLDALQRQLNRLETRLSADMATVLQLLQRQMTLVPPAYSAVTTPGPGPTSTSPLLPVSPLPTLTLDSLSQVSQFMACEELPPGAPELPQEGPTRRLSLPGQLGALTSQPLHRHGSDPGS
Chain of Vitamin D3 receptor (Homo sapiens) (P11473 whole entry, looked up): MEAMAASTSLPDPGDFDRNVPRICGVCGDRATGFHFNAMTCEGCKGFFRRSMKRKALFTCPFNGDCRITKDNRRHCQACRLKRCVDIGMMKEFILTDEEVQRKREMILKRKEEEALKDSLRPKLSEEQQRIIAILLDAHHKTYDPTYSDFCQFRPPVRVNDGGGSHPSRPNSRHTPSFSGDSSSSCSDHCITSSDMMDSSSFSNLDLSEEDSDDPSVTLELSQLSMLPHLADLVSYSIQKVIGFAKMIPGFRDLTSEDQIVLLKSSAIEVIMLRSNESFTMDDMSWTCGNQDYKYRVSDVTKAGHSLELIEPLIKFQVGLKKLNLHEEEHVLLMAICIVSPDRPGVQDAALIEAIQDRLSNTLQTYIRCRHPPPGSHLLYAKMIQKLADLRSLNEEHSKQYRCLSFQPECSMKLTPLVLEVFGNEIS
Chain of Peroxisome proliferator-activated receptor gamma (Homo sapiens) (P37231 whole entry, looked up): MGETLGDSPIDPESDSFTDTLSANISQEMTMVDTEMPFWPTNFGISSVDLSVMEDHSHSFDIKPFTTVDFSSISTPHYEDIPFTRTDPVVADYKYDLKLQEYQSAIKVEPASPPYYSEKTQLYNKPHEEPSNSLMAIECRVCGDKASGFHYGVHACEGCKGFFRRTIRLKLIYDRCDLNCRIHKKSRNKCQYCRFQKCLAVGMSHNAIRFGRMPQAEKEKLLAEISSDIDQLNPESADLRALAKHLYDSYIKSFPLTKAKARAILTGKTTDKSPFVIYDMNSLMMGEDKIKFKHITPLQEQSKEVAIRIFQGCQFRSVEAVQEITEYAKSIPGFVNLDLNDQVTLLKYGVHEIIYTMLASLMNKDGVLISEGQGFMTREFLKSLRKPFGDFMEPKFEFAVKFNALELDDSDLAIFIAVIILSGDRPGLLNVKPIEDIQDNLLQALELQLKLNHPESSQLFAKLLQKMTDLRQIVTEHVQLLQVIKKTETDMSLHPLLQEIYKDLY

Compound	outcome [1]	activation [2]	max response [3]	Potency [4]	outcome [5]	outcome [6]	outcome [7]	outcome [8]	max response [9]	outcome [10]	outcome [11]	max response [12]	max response [13]	activity change % (negative = inhibition) [14]	activation [15]	Potency [16]	Potency [17]	activation [18]	Potency [19]	outcome [20]
CCC(=O)/C=C/C1C(C)=CCCC1(C)C (configuration not stated)	inactive	-2.65% (inactive)	2.01%	inactive	inactive	inactive	inactive	inactive	-9.1%	inactive	inactive	-4%	2.33% (inactive)	-4.67% (inactive)	-2.61% (inactive)	–	–	–	–	–
BrC/C=C/CBr	inactive	–	20.5%	inactive	inactive	inactive	–	–	2.54%	inactive	inactive	-0.458%	-9.94% (inactive)	15.3% (inactive)	0.265% (inactive)	inactive	42.2 µM (active)	0.2% (inactive)	inactive	–
C=Cc1ccc(C=C)cc1	inactive	–	-5.46%	inactive	inactive	–	inactive	inactive	-1.02%	inactive	inactive	-3.44%	16.7% (inactive)	-18.2% (inactive)	–	inactive	inactive	0.161% (inactive)	inactive	inactive
Cc1cc([N+](=O)[O-])ccc1N	inactive	-2.44% (inactive)	–	–	inactive	inactive	–	inactive	-1.24%	inactive	inactive	-8.79%	2.58% (inactive)	-9.22% (inactive)	-4.49% (inactive)	–	inactive	-0.648% (inactive)	inactive	inactive
C=C(C)C(=O)OCCCCCCCCCC	inactive	8.77% (inactive)	–	–	inactive	inactive	–	inactive	-10.3%	inactive	inactive	-7.57%	-3.36% (inactive)	12.3% (inactive)	–	–	–	–	–	inactive
CN(C)CCCCl	inactive	–	–	–	–	–	inactive	inactive	-11.7%	inactive	inactive	-4.19%	-2.2% (inactive)	10.5% (inactive)	-1.08% (inactive)	inactive	inactive	0.444% (inactive)	inactive	inactive
CCCCCCCCC/C=C/CC1CC(=O)OC1=O (configuration not stated)	inactive	–	–	–	inactive	–	inactive	inactive	-0.831%	inactive	inactive	1.93%	–	2.72% (inactive)	3.69% (inactive)	inactive	–	-0.282% (inactive)	inactive	inactive
CC(C)c1ccccc1	inactive	-12.7% (inactive)	–	–	inactive	inactive	inactive	inactive	-7.95%	inactive	inactive	7.79%	6.96% (inactive)	6.43% (inactive)	0.723% (inactive)	–	inactive	-1.2% (inactive)	–	inactive
COc1cccc(N)c1	inactive	1.73% (inactive)	–	–	–	–	–	inactive	15.1%	inactive	inactive	–	–	-9.05% (inactive)	-3.72% (inactive)	inactive	–	–	inactive	inactive
Clc1ccccn1	inactive	–	26.1%	inactive	–	–	inactive	inactive	-14.3%	inactive	inactive	-9.05%	21.3% (inactive)	-6.15% (inactive)	-3.75% (inactive)	inactive	inactive	-1% (inactive)	inactive	–
Nc1cccc(N)c1	inactive	–	–	–	inactive	inactive	inactive	inactive	0.0667%	inactive	inactive	1.75%	–	-1.36% (inactive)	-1.04% (inactive)	inactive	–	-0.628% (inactive)	21.1 µM (active)	–
CC(C)Cc1nccs1	inactive	–	–	–	inactive	–	inactive	inactive	-0.474%	inactive	inactive	-5.6%	12.1% (inactive)	0.497% (inactive)	0.156% (inactive)	inactive	inactive	0.674% (inactive)	inactive	–
CCCCCCCCC	–	-2.92% (inactive)	3.26%	inactive	inactive	inactive	inactive	inactive	-5.14%	inactive	–	-11.2%	0.715% (inactive)	13.2% (inactive)	-1.85% (inactive)	inactive	inactive	0.37% (inactive)	inactive	inactive
C=C(C)C(=O)OCCCCCC	–	8.12% (inactive)	4.68%	inactive	inactive	inactive	inactive	inactive	-12.9%	inactive	inactive	–	–	6.42% (inactive)	-0.374% (inactive)	inactive	–	0.571% (inactive)	inactive	inactive
Cc1ccc(C)c(O)c1	inactive	–	7.19%	inactive	inactive	–	–	inactive	0.17%	inactive	inactive	-5.88%	6.26% (inactive)	1.01% (inactive)	0.75% (inactive)	inactive	inactive	–	–	–
CC(C)N(C)C	–	0.0793% (inactive)	-0.77%	inactive	inactive	inactive	–	inactive	-10.9%	inactive	–	-0.298%	11.2% (inactive)	-6.45% (inactive)	-1.2% (inactive)	inactive	inactive	-1.35% (inactive)	inactive	inactive
